Reference: PubChem BioAssay AID1159580 (chemical genetic matrix, 2015)
Hit rate of the full screen: of about 5,500 compounds, about 2,000 (36%) were called active. Another 18% or so got no clear call; they are omitted. Rule as the data show it: active = normalized growth mostly below about 0.91 (no sharp cut-off); inconclusive = no clear call, values can overlap the other calls; inactive = mostly above about 0.92. Some of the results follow.

Experiment: chemical genetic growth profiling, strain panel (AID 1159580);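 also: tested at 20 µM; growth read once vehicle control cultures reached saturation at 30 °C; 1 = growth at the plate median or of vehicle wells; lower values mean less growth of the strain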
Conditions: growth OD

Measured: normalized growth

COc1cc2c(cc1OC)Cc1cc(OC)c(OC)cc1Cc1cc(OC)c(OC)cc1C2
inactive: S. cerevisiae deletion strains, locus YJR066W, strain TOR1, stronger effect = lower value 0.974 | S. cerevisiae deletion strains, locus YJR075W, strain HOC1, stronger effect = lower value 1.02 | S. cerevisiae deletion strains, locus YKL009W, strain mrt4, stronger effect = lower value 0.942 | S. cerevisiae deletion strains, locus YKL068W, stronger effect = lower value 1.02 | S. cerevisiae deletion strains, locus YKL085W, strain MDH1 (second series), stronger effect = lower value 0.927 | S. cerevisiae deletion strains, locus YKL085W, strain MDH1, stronger effect = lower value 0.927 | S. cerevisiae deletion strains, locus YKL160W, strain elf1, stronger effect = lower value 1.02 | S. cerevisiae deletion strains, locus YKL190W, strain CNB1, stronger effect = lower value 0.992 | S. cerevisiae deletion strains, locus YKR001C, strain vps1, stronger effect = lower value 1.04 | S. cerevisiae deletion strains, locus YKR026C, strain gcn3, stronger effect = lower value 1 | S. cerevisiae deletion strains, locus YKR091W, strain srl3, stronger effect = lower value 1.03 | S. cerevisiae deletion strains, locus YLL001W, strain dnm1, stronger effect = lower value 1.01 | S. cerevisiae deletion strains, locus YLL026W, stronger effect = lower value 1.04 | S. cerevisiae deletion strains, locus YLL041C, strain sdh2, stronger effect = lower value 1.03 | S. cerevisiae deletion strains, locus YLR027C, strain aat2, stronger effect = lower value 1.03 | S. cerevisiae deletion strains, locus YLR039C, strain RIC1, stronger effect = lower value 1.05 | S. cerevisiae deletion strains, locus YLR058C, strain SHM2, stronger effect = lower value 1.02 | S. cerevisiae deletion strains, locus YLR102C, strain apc9, stronger effect = lower value 1.03 | S. cerevisiae deletion strains, locus YLR113W, strain HOG1, stronger effect = lower value 1.05 | S. cerevisiae deletion strains, locus YLR221C, strain rsa3, stronger effect = lower value 1.04 | S. cerevisiae deletion strains, locus YLR258W, strain gsy2, stronger effect = lower value 1.03 | S. cerevisiae deletion strains, locus YLR262C, strain YPT6 (second series), stronger effect = lower value 1.05 | S. cerevisiae deletion strains, locus YLR262C, strain YPT6, stronger effect = lower value 1.08 | S. cerevisiae deletion strains, locus YLR268W, strain sec22, stronger effect = lower value 1.04 | S. cerevisiae deletion strains, locus YLR320W, strain mms22, stronger effect = lower value 1.03 | S. cerevisiae deletion strains, locus YLR330W, strain CHS5, stronger effect = lower value 1.01 | S. cerevisiae deletion strains, locus YLR342W, strain FKS1 (second series), stronger effect = lower value 1 | S. cerevisiae deletion strains, locus YLR342W, strain FKS1, stronger effect = lower value 1.04 | S. cerevisiae deletion strains, locus YLR357W, strain rsc2, stronger effect = lower value 1.05 | S. cerevisiae deletion strains, locus YLR370C, strain arc18, stronger effect = lower value 1.03 | S. cerevisiae deletion strains, locus YLR371W, strain rom2, stronger effect = lower value 1.03 | S. cerevisiae deletion strains, locus YLR384C, strain iki3, stronger effect = lower value 1.03 | S. cerevisiae deletion strains, locus YLR418C, strain cdc73, stronger effect = lower value 1.04 | S. cerevisiae deletion strains, locus YML016C, strain PPZ1, stronger effect = lower value 1.01 | S. cerevisiae deletion strains, locus YML032C, strain rad52, stronger effect = lower value 1.01 | S. cerevisiae deletion strains, locus YML120C, strain ndi1, stronger effect = lower value 1.02 | S. cerevisiae deletion strains, locus YML124C, strain tub3, stronger effect = lower value 1.06 | S. cerevisiae deletion strains, locus YMR058W, strain fet3, stronger effect = lower value 1.03 | S. cerevisiae deletion strains, locus YMR078C, strain ctf18, stronger effect = lower value 1.04 | S. cerevisiae deletion strains, locus YMR125W, strain sto1, stronger effect = lower value 1.05 | S. cerevisiae deletion strains, locus YMR129W, stronger effect = lower value 1.04 | S. cerevisiae deletion strains, locus YMR205C, strain PFK2, stronger effect = lower value 1.05 | S. cerevisiae deletion strains, locus YMR223W, strain ubp8, stronger effect = lower value 1.03 | S. cerevisiae deletion strains, locus YMR231W, strain pep5, stronger effect = lower value 1.03 | S. cerevisiae deletion strains, locus YMR263W, strain SAP30, stronger effect = lower value 1.01 | S. cerevisiae deletion strains, locus YMR307W, strain GAS1, stronger effect = lower value 1.04 | S. cerevisiae deletion strains, locus YNL067W, strain RPL9B, stronger effect = lower value 1.03 | S. cerevisiae deletion strains, locus YNL071W, strain lat1, stronger effect = lower value 1.03 | S. cerevisiae deletion strains, locus YNL183C, strain NPR1, stronger effect = lower value 0.956 | S. cerevisiae deletion strains, locus YNL209W, strain ssb2, stronger effect = lower value 1.03 | S. cerevisiae deletion strains, locus YNL233W, strain BNI4, stronger effect = lower value 1.01 | S. cerevisiae deletion strains, locus YNL248C, strain rpa49, stronger effect = lower value 1.03 | S. cerevisiae deletion strains, locus YNL250W, strain rad50, stronger effect = lower value 1.04 | S. cerevisiae deletion strains, locus YNL271C, strain bni1, stronger effect = lower value 1.02 | S. cerevisiae deletion strains, locus YNL298W, strain CLA4, stronger effect = lower value 1.02 | S. cerevisiae deletion strains, locus YNL307C, strain MCK1, stronger effect = lower value 1.03 | S. cerevisiae deletion strains, locus YNL322C, strain KRE1 (second series), stronger effect = lower value 1.05 | S. cerevisiae deletion strains, locus YNL322C, strain KRE1, stronger effect = lower value 1.03 | S. cerevisiae deletion strains, locus YNR049C, strain mso1, stronger effect = lower value 1.03 | S. cerevisiae deletion strains, locus YNR052C, strain pop2, stronger effect = lower value 1.02 | S. cerevisiae deletion strains, locus YOL012C, strain htz1 0.876 | S. cerevisiae deletion strains, locus YOL147C, strain pex11, stronger effect = lower value 1.02 | S. cerevisiae deletion strains, locus YOR001W, strain rrp6, stronger effect = lower value 1.02 | S. cerevisiae deletion strains, locus YOR061W, strain CKA2, stronger effect = lower value 1.01 | S. cerevisiae deletion strains, locus YOR069W, strain VPS5, stronger effect = lower value 1.01 | S. cerevisiae deletion strains, locus YOR070C, strain gyp1, stronger effect = lower value 1.03 | S. cerevisiae deletion strains, locus YOR080W, strain dia2, stronger effect = lower value 1.04 | S. cerevisiae deletion strains, locus YOR083W, strain WHI5, stronger effect = lower value 1.01 | S. cerevisiae deletion strains, locus YOR106W, strain vam3, stronger effect = lower value 1.07 | S. cerevisiae deletion strains, locus YOR136W, strain idh2, stronger effect = lower value 1.05 | S. cerevisiae deletion strains, locus YOR144C, strain elg1, stronger effect = lower value 1.04 | S. cerevisiae deletion strains, locus YOR184W, strain ser1, stronger effect = lower value 1.03 | S. cerevisiae deletion strains, locus YOR231W, strain MKK1, stronger effect = lower value 1.04 | S. cerevisiae deletion strains, locus YOR265W, strain rbl2, stronger effect = lower value 1.02 | S. cerevisiae deletion strains, locus YOR270C, strain vph1, stronger effect = lower value 1.03 | S. cerevisiae deletion strains, locus YOR290C, strain snf2, stronger effect = lower value 0.995 | S. cerevisiae deletion strains, locus YOR316C, strain cot1, stronger effect = lower value 1.02 | S. cerevisiae deletion strains, locus YPL051W, strain arl3, stronger effect = lower value 1.02 | S. cerevisiae deletion strains, locus YPL055C, strain LGE1, stronger effect = lower value 1.03 | S. cerevisiae deletion strains, locus YPL078C, strain atp4, stronger effect = lower value 1.03 | S. cerevisiae deletion strains, locus YPL106C, strain sse1, stronger effect = lower value 1.06 | S. cerevisiae deletion strains, locus YPL240C, strain hsp82, stronger effect = lower value 1.02 | S. cerevisiae deletion strains, locus YPL256C, strain CLN2, stronger effect = lower value 1.06 | S. cerevisiae deletion strains, locus YPR119W, strain clb2, stronger effect = lower value 1 | S. cerevisiae deletion strains, locus YPR141C, strain kar3, stronger effect = lower value 1.03 | S. cerevisiae deletion strains, locus YPR163C, strain tif3, stronger effect = lower value 1.03 | S. cerevisiae deletion strains, locus YPR167C, strain met16, stronger effect = lower value 1.03 | S. cerevisiae deletion strains, strain wtn01, stronger effect = lower value 1.04 | S. cerevisiae strains, strain wild type, stronger effect = lower value 1.03
